HCMV inh: inhibitors of human cytomegalovirus | HFF cells, HCMV-luciferase reporter, 72 h; hits give low values | activity change, negative = inhibition, % at 57.5 µM | hit rate 4.5% among 410,000 | AID 1259415; in the data active = activity change below about -60%; inconclusive = no clear call, values can overlap the other calls; inactive = above about -39%
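Screen run at 2 compound doses on HFFs infected with reporter HCMV, MOI 1 PFU/cell. Luciferase activity from cell lysates at 72 h post infection gave inhibition relative to buffer-only and Salinomycin wells.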
FMDV inh: antivirals against foot and mouth disease virus; FMDV antiviral cell-based qHTS; hit rate 1.2% among 410,000; Potency, µM (highest dose often 57.9 µM), for the others: at the highest dose activity change, negative = inhibition, actives largely listed as inhibitors; calls by dose curve; tested in HEK293T cells; also: read-out not given here; potency is read from the fitted curve at half-maximal effect; nearly all actives have a fitted effect of over 45% in size
HCV inh: inhibitors of hepatitis C virus infection. Huh7.5.1 HCVcc-Cre infection, luciferase reporter, 44 h. Potency, µM (doses to about 41.8 µM), for inactives: at the top dose activity change, negative = inhibition, most hits filed as inhibitors. hit rate 3.4% among 340,000. AID 651820; active = well fitted inhibition curve with a large enough effect; inconclusive = small, poorly fitted or top-dose-only effect, or another doubt; inactive = no such curve, though single readings can be large or run the other way; also: potency is read from the fitted curve at half-maximal effect
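A cell-based infection assay in which seeded cells (1,000 per well) receive test compound after 4 h, are inoculated with HCVcc-Cre at approximately 0.5 moi, and are incubated 44 h before luminescence detection.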
Lassa entry inh: inhibitors of Lassa virus binding or cell entry; Lassa virus pseudotype entry inhibition, cell reporter; Potency, µM (titrated, usually from 37.9 µM), inactives show at the top dose activity change, negative = inhibition, actives largely listed as inhibitors; hit rate 1.2% among 300,000; AID 540256; calls by dose curve; tested in HEK293 cells; also: potency is read from the fitted curve at half-maximal effect; nearly all actives have a fitted effect of over 50% in size
Marburg entry inh: inhibitors of Marburg virus binding or cell entry. Marburg virus pseudotyped entry inhibition, cell reporter. Potency, µM (highest dose often 37.8 µM), for the others: top-dose activity change, negative = inhibition, hits mostly inhibitors. hit rate 1.8% among 300,000; calls by dose curve; tested in HEK293 cells; also: potency is read from the fitted curve at half-maximal effect
Numbers without * were called inactive; [ ] = remark or other dose. This is a sample that favours compounds with a hit; in the whole collection about 7.9% have one here. % is scaled to controls: 0 for no effect and ±100 for the full control effect.

Screening COc1cc(/C=N/NC(=O)CN2CCCCC2)ccc1OCc1ccc(Br)cc1 returned HCMV inh -13.6, FMDV inh -2.8%, HCV inh 10µM*, Lassa entry inh inconclusive and Marburg entry inh inconclusive.
Screening COC(=O)[C@]12C[C@H](CC(=O)NCc3cccs3)C(=O)N(Cc3ccccc3)C1=C[C@H](C(C)C)O[C@@H]2C1CC1 returned HCMV inh -70.8*.
COc1cc2c(cc1OC)CN(Cc1ccc(F)cc1)CC2 was read as HCMV inh -20.3, FMDV inh -21.0%, HCV inh -5.4%, Lassa entry inh -21.4% and Marburg entry inh 4.2%[46.1 µM].
CCOC(=O)C1CCCC12Nc1cccc3cccc(c13)N2 (configuration not stated) was read as HCMV inh 51.0, FMDV inh -15.5%, HCV inh 6.7%, Lassa entry inh -18.2%[46.1 µM] and Marburg entry inh -23.8%[46.1 µM].
`COc1ccc2[nH]c(-c3cccc(F)c3)cc(=O)c2c1` gave HCMV inh -61.5*, FMDV inh 55.8%, HCV inh 4.0%[8.37 µM], Lassa entry inh 8.1% and Marburg entry inh -4.8%.
Screening Cc1ncc2c(c1CNC(=O)c1ccc3c(c1)OCO3)CCN(C(=O)c1csc3c1CCCC3)C2 returned FMDV inh 0.9%.
For Cc1ccc(C(=O)C2C(=O)C3CCC2C3)cc1 (configuration not stated) the results were HCMV inh -73.3*.
`COc1cc(=O)n2c(c1C(=O)N(C)Cc1nonc1C)CCN(C(=O)C1C(C)(C)C1(C)C)CC2` gave FMDV inh 4.3%.
`C/C(=N\NC(=O)COc1ccccc1-c1ccccc1)c1cccnc1` gave HCMV inh 71.3, FMDV inh -21.3%, HCV inh inconclusive, Lassa entry inh inconclusive and Marburg entry inh inconclusive.
N#C/C(=C/c1ccc(N2CCCCC2)o1)C(=O)Nc1ccc(Cl)cc1 was read as HCMV inh 24.4, FMDV inh 48.2%, HCV inh inconclusive, Lassa entry inh inconclusive and Marburg entry inh 2.6%.
`O=C1CC2(CCCCC2)Oc2ccc(Cl)cc21` gave HCMV inh 3.2, FMDV inh -9.4% and HCV inh 22.1%.
Cc1ccc(C(=O)c2coc3ccc(O)c(Cl)c23)cc1 was read as HCMV inh 57.1, FMDV inh -14.4%, HCV inh -9.6%, Lassa entry inh inconclusive and Marburg entry inh -1.3%.
COC(=O)C1=C(C)N(Cc2ccccc2)C(=NCc2ccc(OC)cc2)NC1c1cccc(F)c1 (configuration not stated) was read as Marburg entry inh -1.3%[14.2 µM].
CCn1cnnc1SCC(=O)c1c(N)n(C2CC2)c(=O)[nH]c1=O was read as HCMV inh -0.4, FMDV inh -9.4% and HCV inh 13.8%.
For O=C(Cn1cc2ccccc2n1)N1CCOc2ccc(C(O)C3CCCCC3)cc2C1 (configuration not stated) the results were FMDV inh -12.5%.
CCCCn1c(-c2ccc(Cl)c(Cl)c2)nc2cc3[nH]c(=O)c(C(C)C)nc3cc21 was read as HCMV inh 0.3, FMDV inh -19.5% and HCV inh -14.4%.
O=C(CSc1nc(C2CCCCC2)nc2ccccc12)N1CCCC1 was read as HCMV inh -100.7*, FMDV inh -16.4%, HCV inh -25.7%, Lassa entry inh inconclusive and Marburg entry inh inconclusive.
For CCOc1ccc(CNC(=O)c2ccc3[nH]c(C)c(C)c3c2)cc1OC the results were HCMV inh active, FMDV inh -12.8% and Lassa entry inh inconclusive.
For CC#C[C@]1(O)CC[C@H]2C3CCC4=CC(=O)CCC4=C3[C@@H](c3ccc(N(C)C)cc3)C[C@@]21C (some centres not stated) the results were Marburg entry inh 10µM*.
`OC(COc1ccc(OCC(O)CN2CCN(Cc3ccccc3)CC2)cc1)CN1CCN(Cc2ccccc2)CC1` (configuration not stated) gave HCMV inh -17.6, FMDV inh inconclusive, HCV inh inconclusive, Lassa entry inh inconclusive and Marburg entry inh inconclusive.
COc1ccccc1CC(=O)Nc1ccc2nc(Nc3cccc(C(F)(F)F)c3)cc(C)c2c1 was read as HCMV inh -67.2*, FMDV inh inconclusive and Lassa entry inh inconclusive.

High-throughput results deposited in PubChem by National Center for Advancing Translational Sciences (NCATS).
